Data as given in the supplement of paper PMC3334620.
Over roughly 33,000 sequences, “E-score (-0.5 to 0.5)” has its median near -0.035; the highest 2% begin near 0.34. This is one part of a sample in which the highest values are shown more often than they occur.

Biological target: T1, Mot3 (UniProt P54785)
T1 sequence: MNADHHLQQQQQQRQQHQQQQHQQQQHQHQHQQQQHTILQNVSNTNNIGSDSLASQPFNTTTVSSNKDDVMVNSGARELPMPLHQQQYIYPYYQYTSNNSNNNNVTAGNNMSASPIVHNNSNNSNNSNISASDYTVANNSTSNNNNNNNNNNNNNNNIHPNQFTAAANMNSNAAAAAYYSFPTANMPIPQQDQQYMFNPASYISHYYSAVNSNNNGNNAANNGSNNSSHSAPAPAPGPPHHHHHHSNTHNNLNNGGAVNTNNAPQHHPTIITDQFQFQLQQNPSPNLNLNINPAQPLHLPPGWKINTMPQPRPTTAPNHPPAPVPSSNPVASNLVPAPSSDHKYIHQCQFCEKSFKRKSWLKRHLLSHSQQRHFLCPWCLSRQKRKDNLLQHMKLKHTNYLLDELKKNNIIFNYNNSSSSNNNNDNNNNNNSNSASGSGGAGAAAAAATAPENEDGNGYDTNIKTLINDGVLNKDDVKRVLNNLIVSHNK
Experiment: PBM E-score (8-mer binding enrichment) (E-score (-0.5 to 0.5)); higher = stronger / more preferred TF binding
Details: protein concentration: 200 nM; construct: GST-full length
Procedure, shortened: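 Full-length yeast transcription factors or their DNA-binding domains, GST-tagged and expressed with PURExpress, were applied at about 100-200 nM to universal all-10-mer Agilent arrays. These arrays had been made double-stranded by primer extension on fresh or once-stripped slides. Detection used fluorescent anti-GST, normalisation used masliner, and E-scores for ungapped eight-base words pooled with reverse complements came from the Universal PBM Analysis Suite.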

| Sequence | PBM E-score |
| --- | --- |
| AGGCACCG | 0.491 |
| CATTCTCA | 0.0726 |
| GGCATGCA | 0.146 |
| GATACACA | 0.14 |
| GGATTACC | -0.0377 |
| CCACAAGG | 0.094 |
| CCAGGCGC | -0.00734 |
| ACAGGCGG | -0.015 |
| AGGTAAAC | 0.302 |
| ATTCAATA | 0.0942 |
| GCCCTAGC | -0.184 |
| AGGGCAAA | -0.0247 |
| ACGTACCG | 0.00315 |
| ATTGCCAG | -0.156 |
| TACATGGA | 0.346 |
| GTCTGCAA | -0.0815 |
| AAGGCACT | 0.486 |
| AAACCTCG | -0.21 |
| CCAGTATA | -0.178 |
| CCAGGGTA | -0.153 |
| ATCGTGTG | 0.204 |
| AAGGTGGC | -0.095 |
| GCCCGGTA | -0.0651 |
| CTCCGTTC | -0.0461 |
| AAGCAGTG | 0.0592 |

| Sequence | PBM E-score |
| --- | --- |
| ACGTACAT | 0.286 |
| AGGCATCC | 0.384 |
| AGTACATC | 0.166 |
| TCAGGCCA | -0.0359 |
| CCACGGTC | -0.385 |
| ATGCCCCC | -0.266 |
| AACGTGTC | 0.273 |
| AGTTAGAG | -0.21 |
| AATCCATC | -0.21 |
| CACACGAC | 0.0741 |
| GCCTTTAA | 0.322 |
| GGCATGTA | 0.376 |
| GTAAGGAA | 0.366 |
| AAAATACA | 0.298 |
| CGCAAAAC | 0.0841 |
| TAGGCATA | 0.28 |
| CTACCTGA | 0.0134 |
| CATACGCG | 0.155 |
| ACGCATGC | 0.169 |
| CATACAGC | -0.19 |
| CCATGATA | -0.147 |
| AGGAAACG | 0.339 |
| ACATGTTA | 0.397 |
| ACTCGCCC | -0.179 |
| AATGTAGG | 0.191 |

| Sequence | PBM E-score |
| --- | --- |
| ACTATCCA | -0.204 |
| AGCGCTAG | -0.115 |
| AGCGTGCC | 0.343 |
| GACTTAGA | -0.164 |
| CAAGGCAG | 0.0705 |
| GGCACCTA | 0.357 |
| AGTTCTCG | -0.137 |
| CATGTAGG | 0.374 |
| GTGCCTCA | 0.454 |
| CAACAGGC | 0.377 |
| CAGGTATC | 0.056 |
| ACGCCTAC | 0.0133 |
| CAGGTAAA | 0.383 |
| AAATACAG | 0.212 |
| AACAGAAG | 0.0357 |
| GCTAACTA | 0.00452 |
| GATGTGTA | 0.347 |
| ACATGTAC | 0.333 |
| ATGCCTAC | 0.424 |
| CAAGCGTC | -0.0912 |
| CTTCTAAC | -0.0665 |
| ATCTTAGC | -0.0857 |
| ACTTACAT | 0.311 |
| AGGGTCAA | -0.0327 |
| AGTTCAGC | -0.141 |

| Sequence | PBM E-score |
| --- | --- |
| GAAAGGCA | 0.469 |
| ATAACCCC | -0.207 |
| GCGGCACC | -0.159 |
| AATGTTGT | 0.223 |
| AAGCAATG | -0.0928 |
| GGACCGTA | -0.201 |
| CGATCAAC | 0.0859 |
| CATTTACG | 0.201 |
| AAAGGTAG | -0.135 |
| CGGCAATC | -0.109 |
| CCGGATGC | -0.24 |
| TAACTCCA | -0.179 |
| ATAAGATA | 0.0848 |
| AGTGTTAA | 0.264 |
| AGGGACCA | -0.201 |
| CGATTTGC | -0.216 |
| AGCAGGCG | 0.148 |
| TGTGTAAA | 0.416 |
| CACTACGG | -0.1 |
| TGTCTCAA | -0.078 |
| CACAGGAA | 0.385 |
| AGGCAATA | 0.472 |
| GGGCAACC | -0.175 |
| CTCATGTC | 0.191 |
| AATGAGGT | -0.0627 |

| Sequence | PBM E-score |
| --- | --- |
| ACACATGG | 0.144 |
| CACTTTTA | 0.117 |
| TACACGCA | 0.346 |
| TGCCTCCA | 0.404 |
| ACGTGTTC | 0.221 |
| ATGAGAAC | 0.00278 |
| ACTGGCTG | -0.261 |
| GTGGCCTA | 0.0303 |
| CGACATGC | 0.279 |
| ACTATTAC | 0.25 |
| CATGTATC | 0.277 |
| GACTCCAC | -0.34 |
| ACCATTAA | 0.0184 |
| CCCCCGCA | -0.214 |
| AAGACATC | -0.0992 |
| ACGGAACT | -0.186 |
| CGTCTGTA | 0.135 |
| GTAAGGTA | 0.321 |
| ATTCCAGC | -0.168 |
| AGTTTACC | 0.0908 |
| AAGGTAGA | -0.0631 |
| CAACATGA | 0.352 |
| GAAGGCGC | 0.362 |
| ACTTCTGA | -0.101 |
| ACACTGAT | -0.138 |

| Sequence | PBM E-score |
| --- | --- |
| CCAGGAAC | 0.406 |
| TAGGTATA | -0.0008 |
| ACAAAGCC | 0.0921 |
| CGACTCTC | -0.347 |
| CGGCCGGA | -0.264 |
| AGAGAAAA | -0.0157 |
| CGCACATA | -0.146 |
| CGGATCAC | -0.00917 |
| AGAAACGA | 0.0178 |
| CTCGCCAA | -0.0783 |
| GCTGTCGA | -0.12 |
| TAGAGGAA | -0.0809 |
| ATGCCTTA | 0.342 |
| ACGTGTAT | 0.356 |
| AGGTACAG | 0.332 |
| GGTAGGAC | -0.172 |
| ACCTGACA | 0.105 |
| AAAGGCTT | -0.0548 |
| AAAGGCAA | 0.486 |
| GATGGAAC | -0.0944 |
| AAGAACGG | -0.266 |
| CACTTTGG | -0.0925 |
| CGTGTTAC | 0.308 |
| ACGAAAGG | 0.153 |
| TATGTACA | 0.353 |

| Sequence | PBM E-score |
| --- | --- |
| AGCAAGGG | -0.137 |
| ACTTGTTC | 0.162 |
| CCATTACA | 0.337 |
| TGAGGAAA | 0.0921 |
| GGCCCAGA | -0.411 |
| GCGCGTAA | 0.34 |
| AGGAAACC | 0.42 |
| AACCTGTG | 0.357 |
| AAGGCTGC | -0.00639 |
| ATTTACAA | 0.363 |
| CTAGGTAA | 0.182 |
| AGCAGGCA | 0.483 |
| AGGGTCCA | -0.297 |
| CTACATCA | 0.112 |
| ACTGTAAA | 0.191 |
| ACACGATG | 0.199 |
| CTCAGGGA | -0.251 |
| CACCTACA | 0.227 |
| GGCCTACA | 0.00717 |
| TCGGAACA | 0.056 |
| CTACACAG | 0.348 |
| AGGAACTA | 0.38 |
| ACTCTACA | 0.174 |
| ATACACAA | 0.324 |
